Screening data as filed in PubChem BioAssay.
Compounds with a hit are over-represented: about 6.1% of the library has one in this group of screens.
D1 ag: Allosteric Agonists of the Human D1 Dopamine Receptor: qHTS; HEK293 T-REx D1 cells, calcium flux, agonist mode; D(1A) dopamine receptor (Homo sapiens), P21728; activation, % at 2 µM; AID 504660, 2011; 1% of 360,000 active; in the data active means activation above about 30%; further: 0% is about no effect
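Tetracycline-induced HEK293 TREx D1 cells, force-coupled to calcium signalling, were dye-loaded with a no-wash calcium kit. Compound was pin-added after a 10 s baseline. Fluorescence was read kinetically at 1 cycle/s for 180 s, with calcium rises flagged as agonism.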
D3 ag: qHTS of D3 Dopamine Receptor Agonist: qHTS; D(3) dopamine receptor (Homo sapiens), P35462; D3R DiscoveRx beta-arrestin cells, luminescence, 90 min; max activation, %; 0.58% of 410,000 active; AID 652048, 2013; in the data active means max activation above about 30%; further: 0% is about no effect
Target sequence (P35462 whole entry, looked up): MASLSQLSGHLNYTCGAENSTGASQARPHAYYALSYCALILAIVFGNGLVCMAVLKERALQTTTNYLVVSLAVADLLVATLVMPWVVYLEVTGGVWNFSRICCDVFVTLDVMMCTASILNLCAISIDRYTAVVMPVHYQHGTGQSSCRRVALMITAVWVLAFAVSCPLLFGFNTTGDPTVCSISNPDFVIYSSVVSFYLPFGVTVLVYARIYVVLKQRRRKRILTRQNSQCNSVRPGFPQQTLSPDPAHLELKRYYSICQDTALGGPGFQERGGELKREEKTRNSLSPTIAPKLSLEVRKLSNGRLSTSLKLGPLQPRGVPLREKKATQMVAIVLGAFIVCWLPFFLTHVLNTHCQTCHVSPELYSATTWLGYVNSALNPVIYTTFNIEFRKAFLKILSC
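Agonist-mode cell screen: cells plated at 1500/well and incubated overnight at 37 °C, then exposed to library compounds for 90 min at 37 °C. Detection reagent was added for 30–60 min at room temperature, and luminescence was read.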
D3 antag: qHTS of D3 Dopamine Receptor Antagonist: qHTS. max response, negative = inhibition, %. 2.5% of 360,000 active. D3R cells, DiscoveRx beta-arrestin luminescence, antagonist mode; active compounds read low. AID 652054, 2013. D(3) dopamine receptor (Homo sapiens), P35462; in the data active means max response below about -50%; further: on the % scale 0 is the no-effect control and ±100 the full control effect
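Cells plated overnight at 1500 cells/well, then exposed to library compounds with dopamine controls for 90 minutes at 37 degrees C. DiscoveRx reagent added for 30–60 minutes at room temperature; luminescence read, quantitative HTS format.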
D1 antagonist: Antagonist of Human D 1 Dopamine Receptor: qHTS | D(1A) dopamine receptor (Homo sapiens), P21728 | HEK293 TREx D1 cells, calcium flux, dopamine EC80; active compounds read low | activity change, negative = inhibition, % at 10 µM | 3.2% of 360,000 active | AID 504652, 2011; in the data active means activity change below about -30%; further: on the % scale 0 is the no-effect control and ±100 the full control effect
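Inducible Hek293 Trex D1 cells (tetracycline, overnight, 30 C). Calcium dye 30–90 min RT. Antagonist mode: EC80 dopamine added after 180 s compound read.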
D1 potentiator: Potentiators of Human D1 Dopamine Receptor: qHTS; D(1A) dopamine receptor (Homo sapiens), P21728; HEK293 TREx D1 cells, calcium flux, dopamine EC20 potentiation; potentiation, % at 10 µM; 0.036% of 360,000 active; in the data active means potentiation above about 30%; further: 0% is about no effect
Numbers without * were called inactive; u = inconclusive; x = not tested or not shown.

SMILES	D1 ag	D3 ag	D3 antag	D1 antagonist	D1 potentiator
CCOC(=O)CS(=O)(=O)c1nc(-c2ccc(F)cc2)cc(C(F)(F)F)n1	-5	-23	-64*	9	4
CCCCCCOC(=O)c1cccnc1	x	9	x	x	x
CCOc1ccc(S(=O)(=O)N2CCOCC2)cc1NC(=O)c1ccccc1F	3	79*	-9	6	-4
CC(=O)c1cccc(NC(=S)NC(=O)c2ccc(C)cc2Cl)c1	6	1	21	-19	0
CCOC(=O)c1c(C)[nH]c(CCC(=O)NCCCN2CCN(c3ccccc3F)CC2)c1C	1	12	x	-24	-5
CC(NC(=O)CSc1nc(-c2ccccc2F)nc2cc(=O)[nH]n12)c1nc2ccccc2n1C (centres undefined)	4	7	x	-14	3
CCCCNc1c(-c2ccc(-c3ccc(OC)cc3)c(OC)c2)nc2ccccn12	x	102*	188	x	x
O=C(Nc1nnc([C@H]2C[C@H](O)[C@@H](CO)O2)s1)c1cccc(Oc2ccccc2)c1	x	-13	0	x	x
Cc1ccc(OCCSc2nc3ccccc3n2CCC(=O)O)c(C(C)C)c1	x	-4	-52*	x	x
CCN(C(=O)COC(=O)c1c(C)nsc1NC)c1ccccc1	31*	4	21	-3	x
CCc1nc2ccc(C(=O)N(C)CCN(C)C)cn2c1N(C)Cc1cc2ccccc2s1	x	-27	-69*	x	x
CC1CN(S(=O)(=O)c2ccccc2)CC(C)O1 (centres undefined)	2	-21	10	-35*	1
CC(=O)N(C)c1ccc(NC(=O)Nc2ccc(C)c(C)c2)cc1	1	-9	19	-4	-2
Cc1ccccc1-c1nc(CN2CCC(C(=O)NCCCN3CCCC3)CC2)c(C)o1	-3	-3	-57*	-16	1
Cc1ccc(CN2CCN(Cc3cnc(C)s3)CC2CCO)cc1 (centres undefined)	7	-15	-60*	-2	1
O=C(Nc1cc(Cl)ccc1Cl)C1CC(=O)N(c2ccc(Br)cc2)C1 (centres undefined)	1	-11	-55*	-14	3
COc1cccc(-c2nnn(CCC(=O)O)n2)c1	0	-10	3	-40*	-10
O=C(COc1ccc([N+](=O)[O-])cc1)NC(=O)NC1CCS(=O)(=O)C1 (centres undefined)	5	3	11	-45*	-6
CC(C)(C)NS(=O)(=O)c1ccc(NC(=S)NC(=O)C2CCC2)cc1	23	-8	u	-5	0
COCC(=O)Nc1ncc(S(=O)(=O)c2ccc([N+](=O)[O-])cc2)s1	3	-4	-13	4	-4
CNc1sc(C(=O)c2ccc(F)cc2)c(N)c1-c1nc2ccccc2s1	1	-42	-76*	14	6
CC(=O)c1c(O)cc(O)c(C(C)=O)c1O	3	13	30	-45*	-7
CC(=O)Oc1cccc(N2C(=O)c3ccccc3C2=O)c1	0	-5	0	-31*	5
CSc1nsc(/C=C/Nc2cccc(Cl)c2)c1C#N	7	2	u	-33*	-8
CCc1ccc(CNC(=O)C(C)n2ccc3cc(S(=O)(=O)N4CCCCCC4)ccc32)cc1 (centres undefined)	2	-2	x	-22	3
SMILES	D1 ag	D3 ag	D3 antag	D1 antagonist	D1 potentiator
CC(C)C[C@H]1COc2cc(N3CCN(Cc4ccccc4F)CC3)ccc2S(=O)(=O)N1	x	-9	-66*	x	x
COc1cc(COCC(O)CN2CCCCC2C)cc(OC)c1OC (centres undefined)	3	-6	0	8	1
COc1ccc(C2=C(C)C(=O)N(Cc3ccc(C(=O)NCc4cccc(C)c4)cc3)S2(=O)=O)cc1	0	-7	x	-3	0
CSC1=NSC2=NC(=O)/C(=C/c3coc4ccc(O)cc4c3=O)C(=N)N12	168*	6	30	1	3
S=c1[nH]c(-c2ccc(Br)cc2)cn1CCc1ccccc1	4	5	25	-90*	-6
COc1ccccc1C(NC(=O)C1CCN(CCOc2ccccc2)CC1)c1ccccn1 (centres undefined)	x	-7	-55*	x	x
CCOc1cccc(C(=O)Nc2ccc(NC(=O)c3cc4ccccc4o3)c(OC)c2)c1	7	10	13	-39*	-3
COc1ccccc1C(=O)NNC(=O)CN(C)S(=O)(=O)c1ccc(Cl)cc1	x	5	47	x	x
Cc1ccc(-n2nc3c(N4CCCC(C(=O)NCc5ccc(Cl)cc5)C4)nnc(C)c3c2C)cc1 (centres undefined)	2	10	x	18	1
CCc1ccc2[nH]c(O)c(N=NC3=NC(=O)CS3)c2c1	0	-5	-6	11	-3
O=C(CCN1C(=O)S/C(=C/c2ccccc2)C1=O)Nc1ccc(C(=O)O)c(O)c1	55*	-9	3	22	18
CCCCCOc1ccc(NC(=O)Cn2c(-c3cncs3)nc3ccccc32)cc1	-1	0	x	0	0
Cc1cc2occ(CC(=O)N(CC(C)C)c3c(N)n(Cc4ccccc4)c(=O)[nH]c3=O)c2cc1C	-1	-2	-16	14	-7
O=S(=O)(c1ccc(OCC(O)CN2CCCC2)cc1)N1CCOCC1 (centres undefined)	2	3	3	0	-1
CC(=O)N1CCN(c2csc3ccc(Br)cc3c2=O)CC1	3	1	x	-13	0
O=C(O)c1cc(NN=Nc2ccc(Br)cc2)cc([N+](=O)[O-])c1	13	-1	-14	-21	-10
CC1CCC(NC(=O)CN2CCN(S(=O)(=O)c3cccs3)CC2)CC1 (centres undefined)	0	-1	8	-2	-3
Cc1ccc(C2(C)NC(=O)N(CC(=O)Nc3ccc(S(=O)(=O)Nc4nccs4)cc3)C2=O)cc1 (centres undefined)	0	-1	-9	-13	-7
CC(C)c1ccc(NC(=O)C(Cc2ccccc2)NS(=O)(=O)c2ccc3c(c2)oc(=O)n3C)cc1 (centres undefined)	5	6	x	-37*	-7
Nc1nc(N(Cc2ccccc2)Cc2ccccc2)nc(C(F)(F)F)n1	9	-1	u	-34*	-9
